The supplement of paper PMC9446081
In all, about 39,000 compounds went through this assay and about 220 (0.56%) showed activity. This is one part of a sample in which actives are shown more often than they occur. Values without a mark were called inactive.
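Further: Wild-type cells incubated without shaking, value is the mean of two biological replicates.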

The compounds below were run on Escherichia coli K-12 BW25113 (assay: relative growth (OD600 normalised to plate interquartile mean) (fraction); higher = less growth inhibition, active = 0.2 or less). Details: 50 µM; LB; incubation time: overnight (16-24 h).
C[C@@H]1CN([C@H](C)CO)C(=O)c2cc(NC(=O)Nc3cccc4ccccc34)ccc2O[C@@H]1CN(C)C(=O)NC1CCCCC1 gave a relative growth of 1. In the case of C/C=C\C1=C(C(=O)O)N2C(=O)[C@H](NC(=O)[C@@H](N)c3ccc(O)cc3)[C@@H]2SC1, the relative growth is reported as 0.912. CCOC(=O)CCn1cc(F)c(=O)[nH]c1=O gave a relative growth of 0.986. C[C@@H]1CN([C@H](C)CO)C(=O)c2cccc(NS(C)(=O)=O)c2O[C@@H]1CN(C)C(=O)NC1CCCCC1 was tested, and the relative growth was 0.99. Compound CN(C)c1cc(NC(=O)CNC(C)(C)C)c(O)c2c1C[C@H]1C[C@H]3[C@H](N(C)C)C(=O)C(C(N)=O)=C(O)[C@@]3(O)C(=O)[C@H]1C2=O has a relative growth of 1. C[C@@H]1CN([C@H](C)CO)C(=O)Cc2cc(NS(=O)(=O)c3cccs3)ccc2O[C@@H]1CN(C)Cc1ccc(Cl)c(Cl)c1 gave a relative growth of 1.01. Work on Cn1c(=O)cnn(CCCCN2CCN(c3ncccn3)CC2)c1=O yielded a relative growth of 0.987. Work on Cl.NCCCC(=O)O [gamma-AMINOBUTYRIC ACID HYDROCHLORIDE] yielded a relative growth of 0.905. CC[C@H]1OC(=O)[C@H](C)[C@@H](O[C@H]2C[C@@](C)(OC)[C@@H](O)[C@H](C)O2)[C@H](C)[C@@H](O[C@@H]2O[C@H](C)C[C@H](N(C)C)[C@H]2O)[C@](C)(O)C[C@@H](C)[C@@H]2N[C@@H](COCCOC)O[C@H]([C@H]2C)[C@]1(C)O gave a relative growth of 0.469. In the case of C[C@@H]1CN([C@@H](C)CO)S(=O)(=O)c2ccc(C#CC(C)(C)O)cc2O[C@@H]1CN(C)Cc1ccccc1, the relative growth is reported as 1. For Nc1ncn(C2OC(CO)C(O)C2O)c(=O)n1 (stereo unspecified), the relative growth was 0.05 (active). C[C@H](CO)N1C[C@H](C)[C@@H](CN(C)CC2CCCCC2)Oc2ccc(NC(=O)CCN3CCOCC3)cc2C1=O was tested, and the relative growth was 0.981. Work on CO[C@H]1CN(C)C(=O)c2cc(NC(=O)Nc3cccc(F)c3)ccc2OC[C@@H](C)N(C(=O)Nc2c(C)noc2C)C[C@H]1C yielded a relative growth of 0.978. O=C(C[C@@H]1CC[C@@H]2[C@H](COC[C@@H](O)CN2S(=O)(=O)c2cccc(Cl)c2)O1)N1CCOCC1 gave a relative growth of 1.01. For Cl.O=C1CC2(CCCC2)CC(=O)N1CCCCN1CCN(c2ncccn2)CC1, the relative growth was 0.0493 (active). In the case of CNC1C(OC2C(OC3C(O)C(O)C(NC(=N)N)C(O)C3NC(=N)N)OC(C)C2(O)CO)OC(CO)C(O)C1O.O=S(=O)(O)O (stereo unspecified), the relative growth is reported as 0.0643 (active). With COc1ccc(S(=O)(=O)N(C)C[C@H]2OCCCC[C@H](C)Oc3ccc(NS(=O)(=O)c4cn(C)cn4)cc3C(=O)N([C@@H](C)CO)C[C@@H]2C)cc1 the relative growth was 1. Compound O=c1c(O[C@@H]2O[C@H](CO)[C@@H](O)[C@H](O)[C@H]2O)c(-c2ccc(O)c(O)c2)oc2cc(O)cc(O)c12 has a relative growth of 1.04. COc1ccc(Cc2cnc(N)nc2N)cc1OC was tested, and the relative growth was 0.0502 (active). Work on C[C@H](CO)N1C[C@H](C)[C@H](CN(C)C(=O)c2ccncc2)OCCCC[C@H](C)Oc2ccc(NS(C)(=O)=O)cc2C1=O yielded a relative growth of 1.02. With Nc1nnc(C(=O)c2ccccc2N)s1 the relative growth was 0.951. COC(=O)NN=Cc1c[n+]([O-])c2ccccc2[n+]1[O-] was tested, and the relative growth was 0.574. For C[C@@H]1CN([C@@H](C)CO)C(=O)Cc2cc(NC(=O)Cc3cn(C)c4ccccc34)ccc2O[C@H]1CN(C)Cc1ccc(C(F)(F)F)cc1, the relative growth was 1.02. With CCCN(C)C[C@@H]1OCCCC[C@H](C)Oc2ccc(NC(=O)CCC(F)(F)F)cc2C(=O)N([C@@H](C)CO)C[C@@H]1C the relative growth was 1. Work on C[C@@H]1CN([C@@H](C)CO)S(=O)(=O)c2ccc(C#CC3CC3)cc2O[C@@H]1CN(C)C(=O)C1CCCCC1 yielded a relative growth of 1.01. For C[C@@H]1CN([C@H](C)CO)C(=O)c2cc(NS(=O)(=O)c3cccs3)ccc2O[C@H]1CN(C)Cc1ccc(-c2ccccc2)cc1, the relative growth was 0.997. In the case of CC(=CC(=O)OCCCCCCCCC(=O)O)CC1OCC(CC2OC2C(C)C(C)O)C(O)C1O (stereo unspecified), the relative growth is reported as 0.526. C[C@@H]1CN([C@H](C)CO)C(=O)Cc2cc(NC(=O)C3CCCCC3)ccc2O[C@H]1CN(C)Cc1ccc(C(=O)Nc2ccccc2N)cc1 was tested, and the relative growth was 0.979. With O=C(NO)c1ccc(C(=O)N/N=C/[C@H](O)[C@@H](O)[C@H](O[C@@H]2O[C@H](CO)[C@H](O)[C@H](O)[C@H]2O)[C@H](O)CO)cc1 the relative growth was 0.996. CO[C@@]12[C@H](COC(N)=O)C3=C(C(=O)C(C)=C(N)C3=O)N1C[C@@H]1N[C@@H]12 gave a relative growth of 1.01. NC[C@H]1CC[C@H](C(=O)N2CCC(c3ccncc3)CC2)CC1 gave a relative growth of 1.03. In the case of CN[C@@H]1[C@H](O[C@H]2[C@H](O[C@@H]3[C@@H](O)[C@H](O)[C@@H](NC(=N)N)[C@H](O)[C@H]3NC(=N)N)O[C@@H](C)[C@]2(O)CO)O[C@@H](CO)[C@H](O)[C@H]1O.CN[C@@H]1[C@H](O[C@H]2[C@H](O[C@@H]3[C@@H](O)[C@H](O)[C@@H](NC(=N)N)[C@H](O)[C@H]3NC(=N)N)O[C@@H](C)[C@]2(O)CO)O[C@@H](CO)[C@H](O)[C@H]1O, the relative growth is reported as 0.11 (active). C[C@H]1CN([C@@H](C)CO)S(=O)(=O)c2ccc(C3=CCCCC3)cc2O[C@H]1CN(C)Cc1cncnc1 was tested, and the relative growth was 1.02. C[C@H](NC(=O)C[C@H]1C=C[C@@H](NC(=O)CN2CCOCC2)[C@H](CO)O1)c1ccccc1 was tested, and the relative growth was 1. In the case of Cc1noc(C)c1S(=O)(=O)Nc1ccc2c(c1)CC(=O)N([C@@H](C)CO)C[C@@H](C)[C@H](CN(C)S(C)(=O)=O)O2, the relative growth is reported as 0.975. In the case of Cc1noc(C)c1S(=O)(=O)Nc1cccc2c1O[C@@H](CN(C)Cc1ccccc1)[C@@H](C)CN([C@@H](C)CO)C2=O, the relative growth is reported as 1.01. NCC1OC(OC2C(N)CC(N)C(OC3OC(CO)C(O)C(N)C3O)C2O)C(O)C(O)C1O.O=S(=O)(O)O (stereo unspecified) showed a relative growth of 0.982. In the case of C[C@H](CO)N1C[C@H](C)[C@H](CN(C)S(=O)(=O)c2ccc(Cl)cc2)Oc2ccc(NC(=O)CCCN(C)C)cc2C1=O, the relative growth is reported as 0.989. For CN1CCN(c2cc3c(cc2F)c(=O)c(C(=O)O)cn3-c2ccc(F)cc2)CC1.Cl, the relative growth was 0.0477 (active). With COc1oc(C(=O)NC2CCCCC2)c(-c2ccc(Cl)cc2)c1S(=O)(=O)c1cccc(Cl)c1 the relative growth was 0.914. With Cl.Nc1c2c(nc3ccccc13)CCCC2 the relative growth was 0.911. In the case of COc1cc2c(cc1OC)C(=O)C(CC1CCN(Cc3ccccc3)CC1)C2.Cl (stereo unspecified), the relative growth is reported as 0.0489 (active). Compound CC(=O)NCC1CN(c2ccc(N3CCOCC3)c(F)c2)C(=O)O1 (stereo unspecified) has a relative growth of 0.701. Work on C[C@@H]1CN([C@H](C)CO)C(=O)Cc2cc(NC(=O)CCCN(C)C)ccc2O[C@@H]1CN(C)S(=O)(=O)c1ccc(Cl)cc1 yielded a relative growth of 0.973. For CC(=O)Nc1ncc([N+](=O)[O-])s1, the relative growth was 0.923. Cl.Cl.N=C(NCCCCCCNC(=N)NC(=N)Nc1ccc(Cl)cc1)NC(=N)Nc1ccc(Cl)cc1 was tested, and the relative growth was 0.0423 (active).
